# High-throughput results as filed in PubChem.
# FLuc counter – firefly luciferase modulation, counter-screen for miR-21 project | P08659 | purified FLuc, Km substrates, luminescence inhibition | Potency, µM (series often up to 57.5 µM), for inactives: top-dose activity change, negative = inhibition, hits mostly inhibitors | actives 6.9% (n = 360,000) | AID 588342;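 further: plate controls were vehicle for no effect and reference inhibitor for full effect; nearly all actives have a fitted effect of over 55% in size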
# Target sequence (P08659 whole entry, looked up): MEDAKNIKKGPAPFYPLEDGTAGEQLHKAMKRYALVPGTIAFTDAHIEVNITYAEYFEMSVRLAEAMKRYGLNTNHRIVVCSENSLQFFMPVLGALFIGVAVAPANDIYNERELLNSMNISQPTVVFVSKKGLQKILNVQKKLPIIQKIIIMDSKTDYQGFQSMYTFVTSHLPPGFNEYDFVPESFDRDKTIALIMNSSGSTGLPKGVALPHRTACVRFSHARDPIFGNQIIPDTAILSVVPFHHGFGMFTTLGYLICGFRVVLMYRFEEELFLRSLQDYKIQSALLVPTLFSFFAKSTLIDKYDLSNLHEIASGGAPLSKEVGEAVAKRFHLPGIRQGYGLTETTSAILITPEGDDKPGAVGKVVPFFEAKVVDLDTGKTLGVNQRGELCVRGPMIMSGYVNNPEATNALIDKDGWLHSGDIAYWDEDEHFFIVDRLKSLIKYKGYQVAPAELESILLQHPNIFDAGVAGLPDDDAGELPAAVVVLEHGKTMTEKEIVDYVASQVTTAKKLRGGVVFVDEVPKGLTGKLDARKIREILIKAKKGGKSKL
#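 Biochemical qHTS of compounds, final roughly 60 µM downward over six points, against 10 nM purified firefly luciferase using Km concentrations of substrates (10 uM D-luciferin, 10 uM ATP) in Tris acetate pH 7.5 buffer; luminescence output.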
# ELG1 genotoxic – inducers of genotoxicity in HEK293T ELG1-luciferase cells; Potency, µM (highest dose often 46 µM), for the others: at the highest dose activity change, positive = activation, usual class: activators; actives 1.3% (n = 330,000); AID 504466; HEK293T ELG1-luciferase reporter, luminescence, 16 h; further: % of control where 0% means no effect; nearly all actives have a fitted effect of over 60% in size
#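 16 hr compound incubation (37 °C, 5% CO2) of HEK293T cells carrying luciferase-tagged ELG1; luciferase then measured by ONE-Glo luminescence after 30 min at RT.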
# Rab9 prom act – Rab9 promoter activation; actives 2.8% (n = 320,000); Huh7 Rab9 promoter-luciferase reporter, luminescence, 24 h; Potency, µM (doses to about 9.22 µM), for inactives: top-dose activation, negative = inhibition, usual class: activators; further: % of control where 0% means no effect; nearly all actives have a fitted effect of over 60% in size
#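 Quantitative HTS format; Huh7 Rab9-luciferase reporter cells (1500/well) receive compound 2 h post-plating, incubate 24 h at 37 °C, then get luciferase reagent for 10 min before luminescence reading.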
# SMN2 splice enh – SMN2 splice variant enhancement. actives 2.8% (n = 210,000). HEK293 SMN2-luciferase splicing reporter, luminescence, 30-36 h. Potency, µM (doses to about 46.1 µM), inactives show at the top dose activity change, positive = activation, usual class: activators. AID 1458; further: % of control where 0% means no effect; nearly all actives have a fitted effect of over 55% in size
#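 HEK293 cells carry an SMN2 minigene-luciferase reporter in which exon 7 inclusion puts luciferase in frame. Cells were seeded at 2000 cells/well, attached for 10-12 hours, then exposed to compounds for 30-36 hours at 37C before ONE-Glo luminescence.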
# ELG1 repair inh – ELG1-dependent DNA repair inhibition. HEK293T ELG1-luciferase reporter, luminescence, 16 h; DNA damage induced by 5-fluorouridine. Potency, µM (top dose mostly 46.1 µM), for inactives: at the highest dose activity change, negative = inhibition, actives largely listed as inhibitors. actives 2.3% (n = 330,000). AID 504467; further: on the % scale 0 is the no-effect control and ±100 the full control effect; nearly all actives have a fitted effect of over 55% in size
#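 Overnight (16 hr) co-exposure of 2,000 cells/well to 5-fluorouridine and compound at 37 °C preceded detection. Luciferase was quantified via ONE-Glo luminescence; loss of signal denotes inhibition.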
# NPC1 prom act – NPC1 promoter activation. actives 2.4% (n = 320,000). Potency, µM (titrated, usually from 9.22 µM), inactives show top-dose activation, usual class: activators. Huh7 NPC1 promoter luciferase reporter, 24 h; further: % of control where 0% means no effect; nearly all actives have a fitted effect of over 60% in size
#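 NPC1 promoter–luciferase Huh7 cells; 24 h compound; luminescence.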
# Starred values were filed as active, the others as inactive; ? = inconclusive; nt = no result shown. Only some compounds are listed: those with a hit (about 9.2% of all), similar ones and a draw of the others. The call rests on the fitted dose curve; in most records, active means well fitted curve in the direction sought with a large enough effect; inconclusive means small, poorly fitted or top-dose-only effect, or another doubt; inactive means no such curve, though single readings can be large; an effect the other way counts as inactive or inconclusive. Potency means the concentration at half of the fitted maximal effect.
SMILES,FLuc counter,ELG1 genotoxic,Rab9 prom act,SMN2 splice enh,ELG1 repair inh,NPC1 prom act
Cc1ccccc1CN(C)C(=O)COC(=O)c1ccc2[nH]c(C)c(C)c2c1,nt,-4%,nt,nt,26µM*,nt
O=C(Nc1nnc(-c2ccco2)s1)C1CCCCC1,?,9%,3.2µM*,-9%,?,3.5µM*
CCCCc1ccc(NS(=O)(=O)c2cccc(C(=O)N3CCNC(=O)C3)c2)cc1,-1%,1%,-3%,nt,2%,-1%
O=C(CSc1nc2ccccc2c(=O)n1CCC(=O)NC1CCCCC1)Nc1ccccc1Cl,-1%,nt,nt,nt,nt,nt
Cc1cc(/C=C(\C#N)c2nc3ccccc3[nH]2)c(C)n1C,0.95µM*,?,2.2µM*,11µM*,?,3.5µM*
CCC(Oc1ccccc1)C(=O)Nc1ccsc1C(=O)OC (stereo not given),5%,4%,-3%,-15%,-9%,-5%
O=C(N=Nc1c(O)n(Cc2ccccc2)c2ccccc12)c1ccncc1,24µM*,-6%,8%,nt,18µM*,11%
C#CCNC(=O)C1=C[C@H](C(C)(C)C)C[C@H](OCc2ccc(CO)cc2)O1,0%,6%,-5%,nt,0%,1%
COc1ccc(OCC(O)CNC(=O)Nc2cc(F)ccc2C)cc1 (stereo not given),0%,-1%,-6%,nt,?,-8%
COc1ccccc1OCCCn1c(C2CC(=O)N(c3ccccc3Cl)C2)nc2ccccc21 (stereo not given),17µM*,nt,nt,18%,nt,nt
COc1ccc(OC)c(/C=C/C(=O)Nc2cccc(S(=O)(=O)NC3=NCCCCC3)c2)c1,?,-1%,-2%,nt,?,-2%
Cc1cc(=O)oc2c(C)c(OCC(=O)N3CCN(c4ccc(F)cc4)CC3)ccc12,5%,-4%,-3%,nt,?,-1%
COCCn1c(C)cc(C(=O)COC(=O)C2CC(=O)N(CCc3ccc(OC)c(OC)c3)C2)c1C (stereo not given),11µM*,8%,19%,nt,?,18%
COCCn1ccc(O)c(Cc2ccc(Cl)cc2)c1=O,0%,-1%,1%,0%,9%,-1%
Cc1ccc(Cn2c(-c3ccccc3)nc3ccccc32)cc1,?,nt,nt,-17%,nt,nt
O=C(CCc1ccccc1)N/N=C/c1cccc(O)c1,?,7%,5%,nt,-9%,-2%
COc1nnc(-c2ccccc2)s1,?,4%,-4%,13%,?,-3%
Cc1cccc(N(CC(=O)NCCSCc2ccccc2)S(=O)(=O)c2ccccc2)c1C,2%,nt,nt,-2%,nt,nt
CCOc1ccccc1CNC(=O)C1CCN(c2nc3ccccc3nc2C(F)(F)F)CC1,-2%,nt,nt,nt,nt,nt
Cc1cccc(-n2c(SCC(=O)N3CC(=O)Nc4ccccc43)nc3ccccc3c2=O)c1C,-2%,-10%,-1%,-19%,21µM*,-4%
COCCCNC(=O)c1sc2nc(C)c(C(=O)Nc3ccc(C)cc3C)c(-c3ccc(Br)cc3)c2c1N,-12%,nt,nt,-9%,nt,nt
COc1cccc(C(=O)Nc2ccc3nc(N4CCN(c5ncccn5)CC4)cc(C)c3c2)c1OC,nt,-12%,-13%,-90%,2.6µM*,-17%
CCc1cccc(NC(=O)Cn2c(=O)n(CC3CCC(C(=O)NC)CC3)c(=O)c3sccc32)c1 (stereo not given),-7%,nt,nt,nt,nt,nt
O=C(Cn1nnc(-c2cccs2)n1)OC1CCCCC1,13µM*,0%,2%,-2%,-3%,-2%
COc1ccc2nc(NC(=O)c3cccs3)sc2c1,0.67µM*,?,0.28µM*,nt,?,0.32µM*
Cc1cc(OCC(=O)Nc2ccncc2)ccc1[N+](=O)[O-],-5%,-7%,-16%,8%,7.3µM*,-12%
CC(C)CNS(=O)(=O)c1cc(C(=O)OCC(=O)c2ccc3c(c2)OCCO3)c(Cl)cc1Cl,12µM*,4%,-14%,-8%,-2%,-1%
O=C(c1ccco1)N1CCN(C(=S)Nc2ccc(F)c(Cl)c2)CC1,6%,-1%,5%,nt,2%,-2%
